# HT1080-NT tox – kills 2HG-producing HT-1080-NT fibrosarcoma cells; Potency, µM (top dose mostly 46.1 µM), without a hit: top-dose activity, negative = less viability, most hits filed as cytotoxic; 1.6% of 360,000 active; HT-1080-NT fibrosarcoma viability, CellTiter-Glo ATP luminescence, 48 h; AID 686970;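 note: NT is the 2HG producing partner of a matched IDH1 knockdown line; potency is the fitted concentration of half-maximal effect; 0% = DMSO-treated cells and -100% = media-only wells without cells; nearly all actives have a fitted effect of over 55% in size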
#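 Toxicity toward the 2HG-producing NT line was scored as %Activity, normalised to DMSO and no-cell wells, from CellTiter-Glo luminescence after 48 hours' treatment.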
# HT1080 IDH1KD tx – kills HT-1080 cells with IDH1 knockdown; HT-1080 IDH1 knockdown viability, ATP luminescence, 48 h; Potency, µM (doses to about 46.1 µM), inactives show at the top dose activity, negative = toxicity, usual class: cytotoxic; 2% of 360,000 active;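 note: potency is the fitted concentration of half-maximal effect; 0% = DMSO wells and -100% = cell-free medium wells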
#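 CellTiter-Glo luminescence after 48 h compound exposure at 37 degrees C of IDH1-knockdown HT-1080 cells in 5% FBS RPMI. %Activity scaled between DMSO wells and cell-free media wells, with curves fitted and assigned curve classes.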
# DT40 TDP1 no CPT – qHTS for Inhibitors of human tyrosyl-DNA phosphodiesterase 1 (TDP1): qHTS in cells in absence of CPT | 15% of 420,000 active | Potency, µM (doses to about 46.2 µM), inactives show at the top dose activity change, negative = growth inhibition, usual class: inhibitors | DT40 Tdp1-/- hTDP1 cells, no CPT, ATP luminescence, 48 h | AID 686978, 2013; note: potency is the fitted concentration of half-maximal effect; nearly all actives have a fitted effect of over 55% in size
#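 Growth of hTDP1-complemented DT40 Tdp1-knockout cells is measured by ATP luminescence after at least 48 hr compound exposure at 37 °C, with DMSO substituting for the 20 nM CPT used in the parallel screen.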
# IL1B secr inh – blocks inflammasome-driven IL-1 beta release. activity change, % at 57.5 µM. AID 743279. THP-1 LPS/ATP IL-1B secretion, AlphaLISA, 16 h; active compounds read low. 4.7% of 360,000 active; in the data active = activity change below about -50%; inconclusive = mostly about -30% to -49%
#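 Secreted IL-1B measured by AlphaLISA bead assay after 16 h compound exposure of THP-1 cells; compounds (final up to 57.5 uM) added 1 h before LPS (250 ng/mL) and ATP (1.25 mM) stimulation; lower signal means less secretion.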
# 12-LOX inh – ALOX12 (human) lipoxygenase inhibition; purified 12hLO, xylenol orange hydroperoxide absorbance; Potency, µM (series often up to 108 µM), for the others: at the top dose activity change, negative = inhibition, usual class: inhibitors; 1.1% of 580,000 active; AID 1671190; note: potency is the fitted concentration of half-maximal effect
# Target sequence (P18054 whole entry, looked up): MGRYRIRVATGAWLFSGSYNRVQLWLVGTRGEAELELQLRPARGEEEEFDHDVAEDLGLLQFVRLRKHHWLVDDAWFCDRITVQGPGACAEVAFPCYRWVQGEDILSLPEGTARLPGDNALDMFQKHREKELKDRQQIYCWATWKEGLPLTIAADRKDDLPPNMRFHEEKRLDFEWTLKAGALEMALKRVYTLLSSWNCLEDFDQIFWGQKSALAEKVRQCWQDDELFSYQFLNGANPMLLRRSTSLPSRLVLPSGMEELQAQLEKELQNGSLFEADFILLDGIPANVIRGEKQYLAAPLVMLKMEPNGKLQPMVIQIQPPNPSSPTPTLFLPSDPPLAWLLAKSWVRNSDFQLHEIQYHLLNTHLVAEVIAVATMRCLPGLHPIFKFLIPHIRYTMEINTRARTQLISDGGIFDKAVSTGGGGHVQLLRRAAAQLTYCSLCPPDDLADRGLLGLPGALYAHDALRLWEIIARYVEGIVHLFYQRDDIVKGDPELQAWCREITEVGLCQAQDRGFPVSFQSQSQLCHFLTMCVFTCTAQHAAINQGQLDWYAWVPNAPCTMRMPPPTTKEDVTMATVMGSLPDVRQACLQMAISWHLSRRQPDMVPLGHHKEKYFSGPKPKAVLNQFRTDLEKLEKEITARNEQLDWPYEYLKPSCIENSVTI
#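 Purified human 12hLO (150 nM final) in 25 mM Hepes, 0.01% Triton X-100, pH 7.0 was preincubated 15 min at room temperature with compound. Then 40 uM arachidonic acid was added, 30 min. Hydroperoxide was read by Fe-XO absorbance ratio 573/405 nm.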
# DT40 TDP1 CPT – growth inhibition of DT40 Tdp1-/-;hTDP1 cells with camptothecin (screen for TDP1 inhibitors); 12% of 420,000 active; Potency, µM (titrated, usually from 46.2 µM), for the others: top-dose activity change, negative = growth inhibition, most hits filed as inhibitors; chicken DT40 Tdp1-/-;hTDP1 cells + 20 nM CPT, ATP luminescence, 48 h; note: potency is the fitted concentration of half-maximal effect; nearly all actives have a fitted effect of over 55% in size
#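 Cell growth measured by CellTiter-Glo luminescence after a minimum 48 h, 37 C compound exposure with 20 nM CPT in Tdp1-knockout DT40 cells stably expressing hTDP1, seeded 400/well; qHTS titration format.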
# * hit, by the source's call; ? = inconclusive; . = no result shown; [ ] = remark or other dose. Shown is part of a subset that was picked to be rich in hits. Unless noted, calls come from the whole dose curve; as a rule, active = well fitted curve in the direction sought with a large enough effect; inconclusive = small, poorly fitted or top-dose-only effect, or another doubt; inactive = no such curve, though single readings can be large; an effect the other way counts as inactive or inconclusive. Unless noted, % is set by controls: 0 for no effect and ±100 for the full control effect.
SMILES,HT1080-NT tox,HT1080 IDH1KD tx,DT40 TDP1 no CPT,IL1B secr inh,12-LOX inh,DT40 TDP1 CPT
OCC1(CCCc2ccccc2)CCN(Cc2cccn2-c2nccs2)CC1,.,.,.,.,34.0%,.
Cc1ccc(-c2nc3cccnc3s2)cc1NS(C)(=O)=O,-0.4%,-7.0%,20.6µM*,-10.1,4.2%,?
COc1ccccc1NC(=O)c1nnn(Cc2ccccc2)c1NC(=O)C(F)(F)F,-0.3%,-17.7%,29.1µM*,13.3,-5.9%,?
Clc1cccc(Cl)c1-c1nnc2cccc(Cl)n12,12.5%,1.7%,?,?,-14.7%,-29.0%
Cc1ncsc1CCC(=O)N1CCCC(Nc2ccc(F)c(F)c2)C1 (stereo unspecified),-4.4%,-7.2%,?,8.9,12.0%,13µM*
O=C(C1CCN(C(=O)N2CC3CC(C2)[C@H]2CCCC(=O)N2C3)CC1)N1CCCCCC1 (stereo partly specified),.,.,.,.,14.7%,.
CCn1c2ccccc2c2cc(NC(=O)c3cc(OC)cc(OC)c3)ccc21,1.3µM*,1.46µM*,0.731µM*,18.8,-2.1%,1.03µM*
CCN1CCN(c2ccc(S(=O)(=O)N3CCOCC3)cc2NC(=O)/C=C/c2ccc([N+](=O)[O-])cc2)CC1,-6.4%,-6.1%,2.91µM*,-106.0*,?,?
COc1ccc(-c2noc(CN(C(=O)c3cc(OC)c(OC)cc3OC)C(C)C)n2)cc1,.,.,?,.,-9.9%,?
Cc1cc(N/N=C/c2ccc3c(c2)OCO3)nc2ccccc12,-10.6%,-17.1%,25.9µM*,-22.3,?,?
COc1ccc(C(=O)Nc2ccccc2C(=O)Nc2cc(C)ccn2)cc1,?,?,18.4µM*,-22.6,0.0%,?
NC(=S)N=Nc1c(O)[nH]c2ccccc12,-1.6%,-0.2%,-9.9%,-9.7,-25.5%,13.3%
CC(=O)N1c2ccccc2N(Cc2ccc(C)cc2C)C(=O)C1(C)C,?,16.4µM*,5.8µM*,84.4,1.0%[57.4 µM],6.51µM*
CC1Sc2ccc(S(=O)(=O)N3CCC(C(=O)Nc4ccc(Cl)cc4)CC3)cc2NC1=O (stereo unspecified),20.6µM*,?,9.2µM*,-18.6,0.0%,20.6µM*
Cc1cc(NC(=O)COc2ccccc2)ccc1Cl,-1.3%,8.0%,-13.9%,-13.3,188.3%,-8.2%
Cc1ccc(O)c(C2=Nc3ccccc3N=C(c3cccs3)C2)c1,-0.1%,-1.5%,16.4µM*,-11.9,-0.1%,?
Cc1ccc(C)c(OCC(=O)Nc2ccc3c(c2)OCO3)c1C,-15.0%,-26.9%,18.4µM*,5.0,10.8%,?
COc1ccc(OCC(=O)Nc2nn3cc(-c4ccccc4)nc3s2)cc1,.,.,.,.,1.1%,.
COCCCNC(=O)C1CCN(c2nnc(-n3cccc3CNc3ccc(C)cc3)s2)CC1,.,.,-8.2%,.,-15.7%,-9.3%
Cc1cc(C(=O)Nc2cccc(-c3nc(CNC(=O)c4sc(C)nc4C)c(C)o3)c2)c(C)o1,.,.,20.6µM*,.,?,7.2%[9.04 µM]
ONC(=NCc1ccccc1)c1ccccc1,8.4%,0.4%,-14.9%,9.8,0.4%,-2.6%
COc1ccc(Cl)cc1NC(=O)CN(C)CC(=O)NCc1cccs1,0.5%,-2.1%,?,-11.8,-26.3%,?
CN(CCOc1ccccc1F)C(=O)c1cc(Cl)c[nH]1,.,.,.,.,23.1%,.
COc1ccc(CNC(=O)c2ccc(CS(=O)(=O)Cc3ccccc3F)o2)cc1,0.0%,5.6%,16.4µM*,2.1,9.6%,?
Cc1ccc(C)c(NC(=O)/C(C#N)=C/c2ccc[nH]2)c1,-15.5%,-16.4%,-21.8%,-1.2,-11.1%,18.4µM*
SMILES,HT1080-NT tox,HT1080 IDH1KD tx,DT40 TDP1 no CPT,IL1B secr inh,12-LOX inh,DT40 TDP1 CPT
Cn1c(=O)c(-c2cccc(F)c2)nc2cncnc21,.,.,-1.8%,.,0.0%,-3.8%
CCN(CC)C(=O)CN(C)Cc1coc(-c2ccccc2)n1,.,.,.,.,-5.7%,.
COc1cc(NC(=O)c2nccnc2N)cc(C(=O)Nc2cccc(C(F)(F)F)c2)c1,?,?,?,57.5,18.6%,?
CCc1nc2ccccc2n1Cc1ccc(OC)c(OC)c1,-12.8%,-22.2%,?,24.3,0.0%[57.4 µM],?
CC1Cc2nc(SCC(=O)N3CCc4ccccc43)n(C)c(=O)c2S1 (stereo unspecified),-0.6%,-0.3%,23.1µM*,18.0,-12.6%,?
COc1ccccc1NC(CC(=O)c1ccccc1)C(=O)OCC(=O)c1ccc(Cl)cc1 (stereo unspecified),.,.,.,.,11.2%,.
Cc1csc2nc(-c3cccc(NC(=O)c4c(F)cccc4F)c3)cn12,.,.,23.1µM*,.,-0.5%,23.1µM*
CSCC[C@H](NC(=O)c1cccs1)C(=O)N1CCC2(CC1)NCCc1[nH]cnc12,2.4%,7.8%,1.6%,-84.9*,-3.6%,-2.1%
CCc1ccc(CN(C)C(=O)c2cc(COc3ccc(-n4cncn4)cc3)on2)cc1,1.9%,1.4%,14.6µM*,?,33.5%,?
Cc1ccc(NC(=O)COc2cccc(-n3cnnn3)c2)cc1S(=O)(=O)N1CCOCC1,-1.7%,-4.5%,23.1µM*,17.5,-2.9%,?
COc1ccccc1NS(=O)(=O)c1cc(NC(=O)c2sccc2C)ccc1N1CCCC1,-0.4%,2.5%,?,-14.2,-12.6%,?
COC(=O)N(C)C[C@@H]1OCc2ccccc2-c2c(n(C)c3ccccc23)C(=O)N([C@H](C)CO)C[C@@H]1C,-7.8%,-4.7%,25.9µM*,-22.7,1.8%,?
CC(=O)N1CCC2(CCN(C(=O)c3ccc(Cl)cc3)CC2)Oc2ccccc21,.,.,.,.,-0.4%[6.33 µM],.
CCCN(CCC)c1nc2ccccc2nc1C(C#N)C(=O)OC(C)COC (stereo unspecified),-18.1%,-3.3%,23.1µM*,-50.7*,0.0%,23.1µM*
COc1ccc(C(=O)Nc2ccc(-c3cc4ccccc4oc3=O)c(C)c2)cc1OC,.,.,16.4µM*,.,-7.3%,18.4µM*
CCCN1CCN(C(=O)Cn2c(C)ccc(NC(=O)Nc3ccccc3)c2=O)CC1,.,.,.,.,21.8%,.
CC(=O)C1=CCC(c2ccc(C)cc2)N(S(=O)(=O)c2ccc(Cl)cc2)C1 (stereo unspecified),-26.5%,?,16.4µM*,?,-1.0%,?
OCCNc1ncnc2c1cnn2Cc1ccccc1,-3.1%,3.7%,7.4%,-14.4,13.3%,-9.3%
Cc1ccc(CNC(=O)N2CCCCCCNC(=O)[C@@H]3CCC[C@@H]32)cc1,.,.,.,.,-1.2%,.
CCn1cc(C(=O)NCCC(C)C)c(=O)c2cc(S(=O)(=O)N3CCCCC3)ccc21,1.0%,-4.1%,?,0.0,.,23.1µM*
CCCOc1ccc(CNC(=O)Cn2c(=O)oc3ccccc32)cc1,8.1%,7.0%,?,-2.9,-8.4%,?

# Source: PubChem BioAssay (National Center for Advancing Translational Sciences (NCATS))
